This is part of a sample that, as a whole, favours compounds with a hit. Of some 83,000 tested, about 20% had one in any assay.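 Cell lines were cultured in 96-well plates, exposed to a single compound concentration, and assessed for percent growth 48 hours later.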 A number with no mark means an inactive call. Activity calls are given as the source filed them. The calls were made as follows: active = growth percent below 10; inactive = the rest.

What all share (experiment): NCI-60 one-dose screen, 48 h (100 = growth as untreated, 0 = no growth, -100 = all killed)
What all share (details): 10 µM

For experiment [1], the system named is DU-145 prostate.
For experiment [2], the system named is MALME-3M melanoma.
Experiment [3] deals with MDA-MB-231 breast.
The test system of experiment [4] is RXF 393 renal.
For experiment [5], the system named is SF-268 CNS.
The subject of experiment [6] is SF-295 CNS.
For experiment [7], the system named is SF-539 CNS.
Experiment [8] deals with UACC-257 melanoma.
Experiment [9] deals with M14 melanoma.
The subject of experiment [10] is HCT-15 colon.
Experiment [11] relates to HT29 colon.
The subject of experiment [12] is SNB-75 CNS.
Experiment [13] has as its system SNB-19 CNS.
Experiment [14] concerns U251 CNS.
In experiment [15] the test system is PC-3 prostate.
Experiment [16] has as its system SK-MEL-5 melanoma.
Experiment [17] relates to UACC-62 melanoma.
Experiment [18] has as its system LOX IMVI melanoma.
The test system of experiment [19] is SK-MEL-28 melanoma.

For `CCCc1nc(C(C)(C)O)c(C(=O)O)n1Cc1ccc(-c2ccccc2-c2nn[nH]n2)cc1`, the growth in experiment [1] was 120%; in [2], 102%; in experiment [3] it was 109%; in experiment [4] it was 117%; in [5], 101%; in experiment [6], 95.3%. Besides, the growth in [7] was 103%; in experiment [8], 103%; in experiment [9], 109%; in experiment [10], 101%; in [11], 93.6%; in experiment [12] it was 66.9%. For the same compound, the growth is 102% in experiment [13]; 103% in [14]; 95.9% in experiment [15]; 110% in experiment [16]; 94.5% in experiment [17]; 94.7% in experiment [18]. In addition, in experiment [19], the growth is 108%.

With `CCN1CC(CCN2CCOCC2)C(C(c2ccccc2)c2ccccc2)C1=O` (configuration not stated), the growth in experiment [1] was 118%; in experiment [2], 120%; in experiment [3], 87.6%; in [4], 107%; in [5], 112%; in experiment [6], 89.9%. The growth was 111% in experiment [7]; 105% in experiment [8]; 108% in experiment [9]; 94.1% in [10]; 102% in experiment [11]; 102% in experiment [12]. Besides, the growth in [13] is 102%; in [14] it was 101%; in experiment [15] it was 82.7%; in experiment [16] it was 100%; in experiment [17], 94.8%; in [18], 97.2%. Further, the growth in experiment [19] is 116%.

For the compound `CCC1NC(=O)c2cc(S(N)(=O)=O)c(Cl)cc2N1` (configuration not stated), the growth in experiment [1] was 124%; in experiment [2], 118%; in [3], 109%; in experiment [4] it was 115%; in experiment [5] it was 115%; in experiment [6], 93%. Besides, the growth in experiment [7] is 115%; in experiment [8], 104%; in experiment [9], 110%; in experiment [10] it was 109%; in experiment [11] it was 109%; in experiment [12], 105%. Moreover, the growth was 105% in experiment [13]; 96.3% in experiment [14]; 93.6% in experiment [15]; 104% in experiment [16]; 103% in [17]; 99.9% in [18]. Besides, the growth in experiment [19] is 121%.

Regarding `CCCCCOC(=O)Nc1nc(=O)n(C2O[C@H](C)[C@@H](O)[C@H]2O)cc1F` (some centres not stated), the growth in [1] is 115%; in [2], 103%; in experiment [3] it was 90.9%; in experiment [4] it was 98.1%; in [5] it was 95.4%; in experiment [6], 98.1%. In addition, the growth in [7] was 101%; in experiment [8], 96.2%; in experiment [9] it was 108%; in experiment [10], 101%; in experiment [11], 99.9%; in experiment [12] it was 77.1%. The growth in experiment [13] is 101%; in [14], 94.8%; in [15], 90.9%; in [16], 99.8%; in [17], 95%; in experiment [18], 100%. Further, in experiment [19], the growth is 115%.

Consider `COc1cc(C2CC(c3cc(Cl)c(C)cc3O)=NN2c2ccc(S(N)(=O)=O)cc2)cc(OC)c1OC` (configuration not stated), for which the growth is 35.9% in experiment [1]; 31.9% in experiment [2]; -8.53% (active) in experiment [3]; -2.73% (active) in experiment [4]; 24.6% in [5]; 22% in [6]. Moreover, the growth in experiment [7] is 2.6% (active); in experiment [8], 44.7%; in experiment [9] it was -26.5% (active); in experiment [10], 16.7%; in [11], 1.52% (active); in experiment [12], 45.7%. For the same compound, the growth in experiment [13] is 48.7%; in experiment [14], 16.9%; in experiment [15] it was 0.104% (active); in experiment [16], -4.95% (active); in [17] it was 16.3%; in [18] it was 16.2%. For the same compound, the growth in experiment [19] is 31.7%.

As for `CCCCC(CC)CN=C(N)NC(N)=NCCCCCCN=C(N)NC(N)=NCC(CC)CCCC` (configuration not stated), the growth in [1] was -98.1% (active); in [2] it was -73% (active); in experiment [3], -84.6% (active); in experiment [4], -43.5% (active); in [5] it was -82.8% (active); in experiment [6] it was -84.8% (active). The growth in experiment [7] is -76.9% (active); in experiment [8] it was -47.1% (active); in [9], -65.1% (active); in experiment [10], 7.37% (active); in [11] it was -82.8% (active); in experiment [12] it was -72.5% (active). Besides, the growth is -87.2% (active) in experiment [13]; -89.8% (active) in [14]; -69.7% (active) in experiment [15]; -89.8% (active) in [16]; -58% (active) in [17]; -80.8% (active) in experiment [18]. For the same compound, the growth in experiment [19] is -79.6% (active).

For `Nc1nc(Cl)nc2c1ncn2C1O[C@H](CO)[C@@H](O)[C@@H]1F` (some centres not stated), the growth was -3.84% (active) in experiment [1]; 60.9% in experiment [2]; 70% in [3]; 42.2% in [4]; 9.03% (active) in experiment [5]; 14.2% in experiment [6]. The growth is 37.7% in experiment [7]; 22.7% in experiment [8]; -48.4% (active) in experiment [9]; 48.1% in experiment [10]; 41.2% in [11]; 37% in experiment [12]. Further, the growth in [13] was 19%; in [14], 27%; in experiment [15], 60.5%; in experiment [16], 32.1%; in [17], -10.3% (active); in experiment [18] it was 4.83% (active). Also, in experiment [19], the growth is 73.8%.

With `Clc1ccc2c(c1)C(N1CCNCC1)=Nc1ccccc1O2`, the growth is 68.4% in experiment [1]; 2.69% (active) in [2]; 19.4% in [3]; 27.2% in experiment [4]; 52.9% in experiment [5]; 58% in experiment [6]. The growth in [7] was 73.4%; in experiment [8], -18.3% (active); in experiment [9] it was 15.7%; in experiment [10] it was 47.5%; in experiment [11] it was 11.6%; in experiment [12], 16.4%. In addition, the growth was 67.6% in [13]; 41.7% in experiment [14]; 40% in [15]; 10.4% in [16]; 30.4% in experiment [17]; 39% in experiment [18]. Also, the growth in experiment [19] is -10.9% (active).

These data come from PubChem BioAssay (NCI).
